Over roughly 1,100 compounds, “Renilla luciferase signal (cell health) relative to plate median” has its median near 0.97; the highest 2% begin near 1.6. Only a selection was taken, and the highest values are over-represented in it overall.
Tested on: HEK293T (UBE3A T485A transfected, BAR Wnt reporter)
Experiment: Renilla luciferase signal (cell health) relative to plate median (fold (linear ratio)); higher = higher Renilla signal
Conditions: 24 h
Method in brief: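 HEK293T cells were seeded at 4500 cells/well in white 384-well plates and grown in DMEM with 10% FBS at 37°C and 5% CO2. The cells were transfected using Fugene 6 with a BAR firefly luciferase Wnt reporter, TK-Renilla and an expression plasmid, and four hours later robots added the chemicals at 0.01–100 uM for 24 h before a Dual-Glo luciferase readout. Wnt activity was taken as the firefly/Renilla ratio and cell health as raw Renilla, each median-centred per plate. Values are averages of four biological replicates.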

`O=C(CCCCCCCCc1cccnc1)N1CCC(C=C(c2ccccc2)c2ccccc2)CC1` gave a Renilla luciferase signal (concentration: 0.1 uM) of 0.898, a Renilla luciferase signal (concentration: 1 uM) of 0.875 and a Renilla luciferase signal (concentration: 10 uM) of 0.939. The Renilla luciferase signal (concentration: 100 uM) was 0.0905.
Work on `C[C@]12C[C@H](O)[C@H]3[C@@H](CCC4=CC(=O)CC[C@@]43C)[C@@H]1CC[C@@H]2C(=O)CO` [Corticosterone] yielded a Renilla luciferase signal (concentration: 0.1 uM) of 0.641, a Renilla luciferase signal (concentration: 1 uM) of 0.712 and a Renilla luciferase signal (concentration: 10 uM) of 0.847. For the same molecule, the Renilla luciferase signal (concentration: 100 uM) was 0.636.
Molecule `CCCC(=O)O` [Butanoic acid] has a Renilla luciferase signal (concentration: 0.1 uM) of 1.03, a Renilla luciferase signal (concentration: 1 uM) of 1.11 and a Renilla luciferase signal (concentration: 10 uM) of 1.14. For the same molecule, the Renilla luciferase signal (concentration: 100 uM) was 1.73.
Molecule `CC=Cc1ccc(O)c(OC)c1` [Isoeugenol] has a Renilla luciferase signal (concentration: 0.1 uM) of 0.954, a Renilla luciferase signal (concentration: 1 uM) of 1.01 and a Renilla luciferase signal (concentration: 10 uM) of 0.993. It also gave a Renilla luciferase signal (concentration: 100 uM) of 0.945.
Molecule `Cc1cccc(Nc2cc(Cl)nc(SCC(=O)O)n2)c1C` [Pirinixic acid] has a Renilla luciferase signal (concentration: 0.1 uM) of 0.799, a Renilla luciferase signal (concentration: 1 uM) of 0.871 and a Renilla luciferase signal (concentration: 10 uM) of 0.861. The Renilla luciferase signal (concentration: 100 uM) was 1.71.
For `CN(Cc1cnc2nc(N)nc(N)c2n1)c1ccc(C(=O)N[C@@H](CCC(=O)O)C(=O)O)cc1` [Methotrexate], the Renilla luciferase signal (concentration: 0.1 uM) was 0.13, the Renilla luciferase signal (concentration: 1 uM) was 0.0382 and the Renilla luciferase signal (concentration: 10 uM) was 0.0865. It also gave a Renilla luciferase signal (concentration: 100 uM) of 0.087.
`CN(C)C(=O)C1(N2CCCCC2)CCN(CC[C@@]2(c3ccc(Cl)c(Cl)c3)CN(C(=O)c3ccccc3)CCO2)CC1` showed a Renilla luciferase signal (concentration: 0.1 uM) of 0.903, a Renilla luciferase signal (concentration: 1 uM) of 0.888 and a Renilla luciferase signal (concentration: 10 uM) of 0.664. It also gave a Renilla luciferase signal (concentration: 100 uM) of 0.0169.
`CN(C)[C@@H]1C(O)=C(C(N)=O)C(=O)[C@@]2(O)C(O)=C3C(=O)c4c(O)cccc4[C@@](C)(O)[C@H]3[C@H](O)[C@@H]12.Cl` [Oxytetracycline hydrochloride] gave a Renilla luciferase signal (concentration: 0.1 uM) of 0.959, a Renilla luciferase signal (concentration: 1 uM) of 1.35 and a Renilla luciferase signal (concentration: 10 uM) of 2.28. It also gave a Renilla luciferase signal (concentration: 100 uM) of 0.903.
Molecule `CCN(CC)CCOc1ccc(C(=C(Cl)c2ccccc2)c2ccccc2)cc1.O=C(O)CC(O)(CC(=O)O)C(=O)O` [Clomiphene citrate (1:1)] has a Renilla luciferase signal (concentration: 0.1 uM) of 0.837, a Renilla luciferase signal (concentration: 1 uM) of 0.85 and a Renilla luciferase signal (concentration: 10 uM) of 0.818. For the same molecule, the Renilla luciferase signal (concentration: 100 uM) was 1.02.
In the case of `CCCCOC(=O)c1ccc(O)cc1` [Butylparaben], the Renilla luciferase signal (concentration: 0.1 uM) is reported as 0.848, the Renilla luciferase signal (concentration: 1 uM) is reported as 0.85 and the Renilla luciferase signal (concentration: 10 uM) is reported as 0.756. The Renilla luciferase signal (concentration: 100 uM) was 0.258.
Work on `C#CCOC(=O)[C@@H](C)Oc1ccc(Oc2ncc(Cl)cc2F)cc1` [Clodinafop-propargyl] yielded a Renilla luciferase signal (concentration: 0.01 uM) of 0.926, a Renilla luciferase signal (concentration: 0.1 uM) of 1.11 and a Renilla luciferase signal (concentration: 1 uM) of 1.04. For the same molecule, the Renilla luciferase signal (concentration: 10 uM) was 1.01 and the Renilla luciferase signal (concentration: 100 uM) was 0.269.
In the case of `CCN(CC)C(=O)c1cccc(C)c1`, the Renilla luciferase signal (concentration: 0.01 uM) is reported as 0.895, the Renilla luciferase signal (concentration: 0.1 uM) is reported as 0.897 and the Renilla luciferase signal (concentration: 1 uM) is reported as 0.949. For the same molecule, the Renilla luciferase signal (concentration: 10 uM) was 0.847 and the Renilla luciferase signal (concentration: 100 uM) was 1.79.
Molecule `O=C(O)c1ccc([N+](=O)[O-])cc1` [4-Nitrobenzoic acid] has a Renilla luciferase signal (concentration: 0.1 uM) of 1.01, a Renilla luciferase signal (concentration: 1 uM) of 0.971 and a Renilla luciferase signal (concentration: 10 uM) of 1.08. It also gave a Renilla luciferase signal (concentration: 100 uM) of 1.33.
`NCc1cccc(C2CCN(C(=O)c3ccc(C#Cc4ccccc4F)o3)CC2)c1` was tested, and the Renilla luciferase signal (concentration: 0.1 uM) was 1.16, the Renilla luciferase signal (concentration: 1 uM) was 0.989 and the Renilla luciferase signal (concentration: 10 uM) was 1.04. For the same molecule, the Renilla luciferase signal (concentration: 100 uM) was 1.31.
Molecule `CC(C)CCCCCCOC(=O)C1CCCCC1C(=O)OCCCCCCC(C)C` (centres undefined) [Diisononyl cyclohexane-1,2-dicarboxylate] has a Renilla luciferase signal (concentration: 0.1 uM) of 0.946, a Renilla luciferase signal (concentration: 1 uM) of 1.13 and a Renilla luciferase signal (concentration: 10 uM) of 1.06. For the same molecule, the Renilla luciferase signal (concentration: 100 uM) was 1.38.
`O=[N+]([O-])c1ccc(O)cc1` [4-Nitrophenol] showed a Renilla luciferase signal (concentration: 0.1 uM) of 0.863, a Renilla luciferase signal (concentration: 1 uM) of 0.956 and a Renilla luciferase signal (concentration: 10 uM) of 0.876. It also gave a Renilla luciferase signal (concentration: 100 uM) of 0.736.
Work on `Cc1ccc(C(C)C)cc1` [p-Cymene] yielded a Renilla luciferase signal (concentration: 0.1 uM) of 1.03, a Renilla luciferase signal (concentration: 1 uM) of 0.949 and a Renilla luciferase signal (concentration: 10 uM) of 1.11. The Renilla luciferase signal (concentration: 100 uM) was 1.51.
With `CCOCCO` [2-Ethoxyethanol] the Renilla luciferase signal (concentration: 0.1 uM) was 1.23, the Renilla luciferase signal (concentration: 1 uM) was 1.26 and the Renilla luciferase signal (concentration: 10 uM) was 1.38. The Renilla luciferase signal (concentration: 100 uM) was 1.66.
For `O=C1OC(c2ccc(O)cc2)(c2ccc(O)cc2)c2ccccc21` [Phenolphthalein], the Renilla luciferase signal (concentration: 0.1 uM) was 1.1, the Renilla luciferase signal (concentration: 1 uM) was 1.09 and the Renilla luciferase signal (concentration: 10 uM) was 1.15. For the same molecule, the Renilla luciferase signal (concentration: 100 uM) was 0.0287.
For `COC(=O)c1ccccc1O` [Methyl salicylate], the Renilla luciferase signal (concentration: 0.1 uM) was 1.22, the Renilla luciferase signal (concentration: 1 uM) was 1.13 and the Renilla luciferase signal (concentration: 10 uM) was 1.23. The Renilla luciferase signal (concentration: 100 uM) was 0.53.
Molecule `CN(C)CCCN(C)CCCN(C)C` [2,6,10-Trimethyl-2,6,10-triazaundecane] has a Renilla luciferase signal (concentration: 0.1 uM) of 0.932, a Renilla luciferase signal (concentration: 1 uM) of 0.811 and a Renilla luciferase signal (concentration: 10 uM) of 0.918. The Renilla luciferase signal (concentration: 100 uM) was 0.932.
`CCOC(=O)COc1cc(-n2ncc(C(F)(F)F)c(C)c2=O)c(F)cc1Cl` [Flufenpyr-ethyl] gave a Renilla luciferase signal (concentration: 0.01 uM) of 1.2, a Renilla luciferase signal (concentration: 0.1 uM) of 0.957 and a Renilla luciferase signal (concentration: 1 uM) of 1.07. The Renilla luciferase signal (concentration: 10 uM) was 1.03 and the Renilla luciferase signal (concentration: 100 uM) was 1.51.
In the case of `c1ccc2ccccc2c1` [Naphthalene], the Renilla luciferase signal (concentration: 0.1 uM) is reported as 1.18, the Renilla luciferase signal (concentration: 1 uM) is reported as 1.14 and the Renilla luciferase signal (concentration: 10 uM) is reported as 1.33. The Renilla luciferase signal (concentration: 100 uM) was 1.64.
`NC(=O)N(O)[C@@H]1C=C[C@H](Oc2cccc(Oc3ccc(F)cc3)c2)C1` gave a Renilla luciferase signal (concentration: 0.1 uM) of 1.08, a Renilla luciferase signal (concentration: 1 uM) of 0.968 and a Renilla luciferase signal (concentration: 10 uM) of 1.14. For the same molecule, the Renilla luciferase signal (concentration: 100 uM) was 0.801.
In the case of `O=C(O)c1cccc(C(=O)O)c1` [1,3-Benzenedicarboxylic acid], the Renilla luciferase signal (concentration: 0.1 uM) is reported as 1.04, the Renilla luciferase signal (concentration: 1 uM) is reported as 1.04 and the Renilla luciferase signal (concentration: 10 uM) is reported as 1.06. For the same molecule, the Renilla luciferase signal (concentration: 100 uM) was 1.35.
`CCOCCOCCOCCO` [2-[2-(2-Ethoxyethoxy)ethoxy]ethanol] was tested, and the Renilla luciferase signal (concentration: 0.1 uM) was 0.893, the Renilla luciferase signal (concentration: 1 uM) was 0.862 and the Renilla luciferase signal (concentration: 10 uM) was 0.833. For the same molecule, the Renilla luciferase signal (concentration: 100 uM) was 0.954.
With `Cl.Nc1ccn([C@@H]2O[C@H](CO)[C@@H](O)[C@@H]2O)c(=O)n1` [Cytarabine hydrochloride] the Renilla luciferase signal (concentration: 0.1 uM) was 0.829, the Renilla luciferase signal (concentration: 1 uM) was 0.907 and the Renilla luciferase signal (concentration: 10 uM) was 0.626. It also gave a Renilla luciferase signal (concentration: 100 uM) of 0.809.
`Oc1cc2ccccc2c2ccccc12` [9-Phenanthrol] was tested, and the Renilla luciferase signal (concentration: 0.1 uM) was 1.08, the Renilla luciferase signal (concentration: 1 uM) was 1.05 and the Renilla luciferase signal (concentration: 10 uM) was 1.01. For the same molecule, the Renilla luciferase signal (concentration: 100 uM) was 0.0207.
`CNCc1cc(F)ccc1Oc1ccc(Cl)c(Cl)c1` showed a Renilla luciferase signal (concentration: 0.1 uM) of 0.817, a Renilla luciferase signal (concentration: 1 uM) of 0.874 and a Renilla luciferase signal (concentration: 10 uM) of 0.723. For the same molecule, the Renilla luciferase signal (concentration: 100 uM) was 0.0625.
`O=C(O)c1cn(C2CC2)c2cc(N3CCNCC3)c(F)cc2c1=O` [Ciprofloxacin] gave a Renilla luciferase signal (concentration: 0.01 uM) of 1.06, a Renilla luciferase signal (concentration: 0.1 uM) of 0.893 and a Renilla luciferase signal (concentration: 1 uM) of 1.01. It also gave a Renilla luciferase signal (concentration: 10 uM) of 0.9 and a Renilla luciferase signal (concentration: 100 uM) of 0.336.
